PubChem BioAssay (Tox21)
Where “and” joins values, the source holds several entries; their conditions need not be identical. Equal values may be shown once. Inconclusive results are not listed. Entries that show only a call come without a potency. A number with no mark means an inactive call. Calls of active or inactive are those of the source. The call rests on the fitted dose curve; in most records, active means well fitted curve in the direction sought with a large enough effect in the repeat runs; inconclusive means weak or mixed curves; inactive means no such curve, though single readings can be large; an effect the other way counts as inactive or inconclusive.

Experiment: Caspase-3/7 induction in HepG2 cells by small molecules, qHTS assay (AID 1346978); further: nearly all actives have a fitted effect of over 15% in size
Conditions: HepG2 caspase-3/7 activation, Caspase-Glo luminescence, 17 h; series mostly up to 92.4 µM
How it was run: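 Caspase-3/7 induction was measured by Caspase-Glo 3/7 luminescence (30 min, room temperature) after a 17 hr compound exposure of wild-type HepG2 cells seeded at 2,000 per well and pre-incubated 5 hr.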
Potency means the concentration at half of the fitted maximal effect.

| Compound | Potency | caspase activation |
| --- | --- | --- |
| c1ccc2c(c1)OCC(C1=NCCN1)O2 (stereo unspecified) | inactive |  |
| CC(C)CCCCCOC(=O)c1ccccc1C(=O)OCCCCCC(C)C | inactive |  |
| CC(C)CC(C)N (stereo unspecified) | inactive |  |
| CC(C)CBr | inactive |  |
| CCOC(=O)c1ccccc1S(=O)(=O)NC(=O)Nc1nc(Cl)cc(OC)n1 | inactive |  |
| Cn1cc(C2=C(c3cn(C4CCN(Cc5ccccn5)CC4)c4ccccc34)C(=O)NC2=O)c2ccccc21 | inactive |  |
| CN(CCCC(O)c1cccnc1)N=O (stereo unspecified) | inactive |  |
| CC(C)N1C(=O)N(c2ccccc2)CSC1=NC(C)(C)C | inactive |  |
| CCCCCCCCCCBr | inactive |  |
| Nc1ccc(Sc2ccc(N)cc2)cc1 | inactive |  |
| N#CCCO | inactive |  |
| Oc1ccc(C(c2ccc(O)cc2)(C(F)(F)F)C(F)(F)F)cc1 | inactive |  |
| Brc1c(Br)c(Br)c(Oc2c(Br)c(Br)c(Br)c(Br)c2Br)c(Br)c1Br |  | -0.566% [at 19 µM] |
| CN(C)S(=O)(=O)N(SC(F)(Cl)Cl)c1ccccc1 | inactive |  |
| N#CC(Cl)Cl | inactive |  |
| Nc1ccc(Cc2ccc(N)c(Cl)c2)cc1Cl | inactive |  |
| CCC(C)c1cc([N+](=O)[O-])cc([N+](=O)[O-])c1OC(=O)C=C(C)C (stereo unspecified) | inactive |  |
| Cc1cc(C)c(C2=C(OC(=O)CC(C)(C)C)C3(CCCC3)OC2=O)c(C)c1 | inactive |  |
| COc1ccc(N)cc1N | inactive |  |

| Compound | Potency | caspase activation |
| --- | --- | --- |
| S=C=Nc1cccc2ccccc12 | inactive |  |
| Nc1ccc(Cl)cc1C(=O)c1ccccc1 | inactive |  |
| CC(=[OH+])/C=C(/C)[O-].CC(=[OH+])/C=C(\C)[O-].CC(=[OH+])/C=C(\C)[O-].[Al] | inactive |  |
| O=c1c(C2CC(c3ccc(-c4ccc(Br)cc4)cc3)Cc3ccccc32)c(O)sc2ccccc12 (stereo unspecified) | inactive |  |
| O=C1C=CC(=O)c2ccccc21 | inactive |  |
| S=C(SSC(=S)N1CCCCC1)N1CCCCC1 | inactive |  |
| CCCCOP(=O)(CCCC)OCCCC | inactive |  |
| Nc1ccc([N+](=O)[O-])cc1Cl | inactive |  |
| O=C/C(Cl)=C(/Cl)C(=O)O | inactive |  |
| O=c1[nH]c2ccccc2n1C1CCN(CCCC(c2ccc(F)cc2)c2ccc(F)cc2)CC1 | 61.1 µM (active) |  |
| COc1ccc(OC)c(C=O)c1 | inactive |  |
| [Cl][Sb]([Cl])[Cl] | inactive |  |
| CCCCCCCCCBr | inactive |  |
| CC(C)(C)C(O)C(Oc1ccc(-c2ccccc2)cc1)n1cncn1 (stereo unspecified) | inactive |  |
| CCOCn1c(-c2ccc(Cl)cc2)c(C#N)c(Br)c1C(F)(F)F | inactive |  |
| CC1(C)[C@H](C(=O)O[C@H](C#N)c2cccc(Oc3ccccc3)c2)[C@@H]1/C=C(\Cl)C(F)(F)F | inactive |  |
| Clc1ccc(CCC(Cn2ccnc2)Sc2c(Cl)cccc2Cl)cc1 (stereo unspecified) | inactive |  |
| C[C@@H]1O[C@@H](O[C@H]2C[C@@H](O)[C@]3(CO)[C@H]4[C@H](O)C[C@]5(C)[C@@H](C6=CC(=O)OC6)CC[C@]5(O)[C@@H]4CC[C@]3(O)C2)[C@H](O)[C@H](O)[C@H]1O | inactive |  |
| CC(C)Oc1cccc(NC(=O)c2ccccc2C(F)(F)F)c1 | inactive |  |

Experiment: Caspase-3/7 induction in CHO-K1 cells by small molecules, qHTS cell viability counter screen (AID 1346979); further: nearly all actives have a fitted effect of over 35% in size
Conditions: CellTiter-Fluor fluorescence, 17 h; series mostly up to 92.4 µM
How it was run: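 Cytotoxicity counter screen run in parallel with the caspase-3/7 assay: CHO-K1 cells, 16hr compound treatment at 37C, then CellTiter-Fluor for 1hr before fluorescence reading.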

| Compound | Potency | activity change, negative = cytotoxicity |
| --- | --- | --- |
| c1ccc2c(c1)OCC(C1=NCCN1)O2 (stereo unspecified) | 23.7 µM (active) |  |
| CC(C)CCCCCOC(=O)c1ccccc1C(=O)OCCCCCC(C)C | 60.4 µM (active) |  |
| CC(C)CC(C)N (stereo unspecified) | inactive |  |
| CC(C)CBr | inactive |  |
| CCOC(=O)c1ccccc1S(=O)(=O)NC(=O)Nc1nc(Cl)cc(OC)n1 | inactive |  |
| Cn1cc(C2=C(c3cn(C4CCN(Cc5ccccn5)CC4)c4ccccc34)C(=O)NC2=O)c2ccccc21 | 10.6 µM (active) |  |
| CN(CCCC(O)c1cccnc1)N=O (stereo unspecified) | inactive |  |
| CC(C)N1C(=O)N(c2ccccc2)CSC1=NC(C)(C)C | 61.1 µM (active) |  |
| CCCCCCCCCCBr | inactive |  |
| Nc1ccc(Sc2ccc(N)cc2)cc1 | inactive |  |
| N#CCCO | inactive |  |
| Oc1ccc(C(c2ccc(O)cc2)(C(F)(F)F)C(F)(F)F)cc1 | 60.8 µM (active) and 68.6 µM (active) |  |
| Brc1c(Br)c(Br)c(Oc2c(Br)c(Br)c(Br)c(Br)c2Br)c(Br)c1Br |  | -1.81% [at 19 µM] |
| CN(C)S(=O)(=O)N(SC(F)(Cl)Cl)c1ccccc1 | 7.7 µM (active) |  |
| N#CC(Cl)Cl | inactive |  |
| Nc1ccc(Cc2ccc(N)c(Cl)c2)cc1Cl | 59.1 µM (active) |  |
| CCC(C)c1cc([N+](=O)[O-])cc([N+](=O)[O-])c1OC(=O)C=C(C)C (stereo unspecified) | 43.3 µM (active) |  |
| Cc1cc(C)c(C2=C(OC(=O)CC(C)(C)C)C3(CCCC3)OC2=O)c(C)c1 | inactive |  |
| COc1ccc(N)cc1N | 22.4 µM (active) and 29.4 µM (active) |  |

| Compound | Potency | activity change, negative = cytotoxicity |
| --- | --- | --- |
| S=C=Nc1cccc2ccccc12 | 60.5 µM (active) |  |
| Nc1ccc(Cl)cc1C(=O)c1ccccc1 | 61.1 µM (active) |  |
| CC(=[OH+])/C=C(/C)[O-].CC(=[OH+])/C=C(\C)[O-].CC(=[OH+])/C=C(\C)[O-].[Al] | inactive |  |
| O=c1c(C2CC(c3ccc(-c4ccc(Br)cc4)cc3)Cc3ccccc32)c(O)sc2ccccc12 (stereo unspecified) | 18.8 µM (active) |  |
| O=C1C=CC(=O)c2ccccc21 | 5.45 µM (active) |  |
| S=C(SSC(=S)N1CCCCC1)N1CCCCC1 | 1.88 µM (active) |  |
| CCCCOP(=O)(CCCC)OCCCC | inactive |  |
| Nc1ccc([N+](=O)[O-])cc1Cl | 61.1 µM (active) |  |
| O=C/C(Cl)=C(/Cl)C(=O)O | 38.5 µM (active) and 30.6 µM (active) |  |
| O=c1[nH]c2ccccc2n1C1CCN(CCCC(c2ccc(F)cc2)c2ccc(F)cc2)CC1 | 30.6 µM (active) and 26.6 µM (active) |  |
| COc1ccc(OC)c(C=O)c1 | inactive |  |
| [Cl][Sb]([Cl])[Cl] | 54.5 µM (active) |  |
| CCCCCCCCCBr | inactive |  |
| CC(C)(C)C(O)C(Oc1ccc(-c2ccccc2)cc1)n1cncn1 (stereo unspecified) | 61.1 µM (active) |  |
| CCOCn1c(-c2ccc(Cl)cc2)c(C#N)c(Br)c1C(F)(F)F | 2.73 µM (active) |  |
| CC1(C)[C@H](C(=O)O[C@H](C#N)c2cccc(Oc3ccccc3)c2)[C@@H]1/C=C(\Cl)C(F)(F)F | inactive |  |
| Clc1ccc(CCC(Cn2ccnc2)Sc2c(Cl)cccc2Cl)cc1 (stereo unspecified) | 11.9 µM (active) |  |
| C[C@@H]1O[C@@H](O[C@H]2C[C@@H](O)[C@]3(CO)[C@H]4[C@H](O)C[C@]5(C)[C@@H](C6=CC(=O)OC6)CC[C@]5(O)[C@@H]4CC[C@]3(O)C2)[C@H](O)[C@H](O)[C@H]1O | inactive |  |
| CC(C)Oc1cccc(NC(=O)c2ccccc2C(F)(F)F)c1 | 45.8 µM (active) |  |
